The structures appear in SMILES notation. Several values for one entry are separate records, joined by “and”; a condition that tells them apart may be missing. Equal values may be shown once. Some structures have more than one record in an assay (separate samples or runs), and their calls can disagree. Activity calls are given as the source filed them. How the source made its calls: active means hit-call score of the fitted dose curve at least 0.9, where 1 is the maximum; inactive means score below 0.9.

In PubChem BioAssay (EPA / NIEHS) one finds outcome and AC50 data, which are given here for 5 compounds.

Assay [1] can be described thus: APR_HepG2_P-H2AX_72hr: Apredica 72-hour HepG2 Assay for H2AX Phosphorylation (AID 2282916).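 Further: phospho-histone H2A.x immunostain intensity per cell marking DNA damage.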 The conditions noted are these: imaging, actives raise or lower the signal. In outline: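 Following 72 hr treatment with 0.39–200 uM compound, HepG2 cells were formaldehyde-fixed, permeabilized and stained for phospho-H2A.x; signal was measured by high-content imaging and fitted bidirectionally against DMSO controls.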

Assay [2] is described as follows: APR_HepG2_MitoMembPot_72hr: Apredica 72-hour HepG2 Assay for Mitochondrial Membrane Potential (AID 2282917). The conditions noted are these: imaging, actives raise or lower the signal. Summed up:
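Membrane potential read by MitoTracker Red CMXRos (250 nM, 30 min, pre-fixation) fluorescence imaging of HepG2 after 72 hr exposure. Ten concentrations, 0.39–200 uM, duplicate wells, 0.5% DMSO; fitted in both directions against DMSO baseline.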

The nature of assay [3]: APR_HepG2_MitoticArrest_72hr: Apredica 72-hour HepG2 Assay for Mitotic Arrest (AID 2282918). The following applies: high-content imaging, actives raise or lower the signal. In outline:
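Read-out is phospho-histone H3 immunofluorescence with Hoechst nuclear segmentation, imaged at 20x. Human HepG2 liver cells received ten concentrations (0.39–200 uM, final DMSO 0.5% v/v) for 72 hr before fixation. Gain or loss of signal was fitted relative to DMSO.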

Assay [4] in a line: APR_HepG2_MicrotubuleCSK_72hr: Apredica 72-hour HepG2 Assay for Microtubule CSK Stabilty (AID 2282919). The conditions noted are these: HepG2 microtubule cytoskeleton, high-content imaging, actives raise or lower the signal. In outline:
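Read-out is tubulin fluorescence intensity from high-content imaging of HepG2 cells, with nuclei identified by Hoechst 33342. Treatment lasts 72 h at 0.39–200 uM, and curves are fitted bidirectionally against the DMSO negative control.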

A short description of assay [5]: APR_HepG2_P-H2AX_24hr: Apredica 24-hour HepG2 Assay for H2AX Phosphorylation (AID 2282920). The conditions noted are these: high-content imaging, actives raise or lower the signal. In outline:
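HepG2, 24 hr, cpd 0.39–200 uM (10 conc, duplicate), DMSO 0.5% v/v final. Fix 3.7% formaldehyde, Triton X-100 permeabilize, anti-phospho-H2A.x 1:200 + Hoechst 2 ug/mL. Imaged, bidirectional fit vs DMSO.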

Assay [6] is described as follows: APR_HepG2_StressKinase_72hr: Apredica 72-hour HepG2 Assay for Stress Kinase (AID 2282921). The following applies: HepG2 stress kinase (phospho-c-Jun) imaging, actives raise or lower the signal. In outline: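 Fluorescence intensity of Cy3-tagged anti-phospho-c-Jun antibody, quantified per cell from Hoechst-defined nuclei across six images per well, served as the read-out following 72 h exposure (0.39–200 uM, 0.5% v/v DMSO).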

Assay [7] in a line: APR_HepG2_StressKinase_24hr: Apredica 24-hour HepG2 Assay for Stress Kinase (AID 2282922). The following applies: HepG2 stress kinase (phospho-c-Jun) imaging, actives raise or lower the signal. Summed up: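 HepG2, 24 hr dosing, 0.39–200 uM in duplicate, 0.5% DMSO; formaldehyde fix (3.7%), 0.5% Triton X-100; anti-phospho-c-Jun + Cy3 secondary, Hoechst counterstain; ArrayScan imaging; bidirectional curve fit vs DMSO baseline.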

Assay [8] can be described thus: APR_HepG2_p53Act_72hr: Apredica 72-hour HepG2 Assay for p53 Activation (AID 2282923).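 Further: average cellular p53 protein immunofluorescence intensity in HepG2 cells.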 The following applies: high-content imaging, actives raise or lower the signal. Summed up: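 HepG2 monolayers receive test compounds in duplicate at ten concentrations (0.39 through 200 uM) for 72 hr. They are then formaldehyde-fixed, antibody-labelled for p53, Hoechst-stained and imaged, with activity fitted bidirectionally versus DMSO.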

The nature of assay [9]: APR_HepG2_MitoMass_72hr: Apredica 72-hour HepG2 Assay for Mitochondrial Mass (AID 2282924).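 Further: MitoTracker Red CMXRos stain intensity per cell imaged as mitochondrial mass.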 The conditions noted are these: high-content imaging, actives raise or lower the signal. In outline: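 HepG2, 72 hr cmpd, 10 conc 0.39–200 uM in dup, DMSO 0.5% v/v. MitoTracker Red CMXRos 250 nM 30 min pre-fix; formaldehyde 3.7% fix 30 min RT. HCS imaging, gain/loss fit vs DMSO.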

The nature of assay [10]: APR_HepG2_NuclearSize_72hr: Apredica 72-hour HepG2 Assay for Nuclear Size (AID 2282925). The following applies: high-content imaging, actives raise or lower the signal. Summed up:
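HepG2; cpd 0.39–200 uM, 10 conc, duplicate; 72 h; DMSO 0.5% v/v; fix 3.7% formaldehyde 30 min RT; Triton permeabilization; Hoechst 2 ug/mL; HCS imaging 20x; nuclear diameter; gain/loss fit vs DMSO.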

Assay [11] is described as follows: ATG_CRE_CIS: Attagene CIS-FACTORIAL HepG2 Assay for human cAMP Responsive Element (CRE) binding protein 3 (AID 2282926). The following applies: HepG2 CRE cis-reporter, Attagene multiplexed mRNA; actives raise or lower the signal. Summed up:
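Human liver HepG2, transient MRTU transfection, 24 h compound exposure. Total RNA → oligo(dT) RT → PCR → 6-FAM primer extension → HpaI cut → CE. Activity called both directions vs DMSO.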

Assay [12] concerns the target CCAAT/enhancer-binding protein beta (Homo sapiens) (UniProt P17676). As to the kind of experiment: ATG_C_EBP_CIS: Attagene CIS-FACTORIAL HepG2 Assay for human CCAAT/Enhancer Binding Protein (C/EBP) beta (AID 2282927). The conditions noted are these: HepG2 Attagene cis-factorial transcription factor reporter; actives raise or lower the signal. In outline:
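Changes in reporter mRNA, rather than exogenous chimeric receptor activity, reflect native C/EBP signalling in transfected HepG2 cells dosed for 24 h; transcripts are detected by RT-PCR and capillary electrophoresis.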

The nature of assay [13]: ATG_CMV_CIS: Attagene CIS-FACTORIAL HepG2 Assay for human CMV (Internal Marker) (AID 2282928).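 Further: endpoint acts as a background internal control marker rather than a target.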 The conditions noted are these: HepG2 CMV promoter reporter, transcription factor profiling; actives raise or lower the signal. In outline: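 After transient transfection of HepG2 with reporter transcription units driven by cis-regulatory promoters, cells receive test chemical for 24 h. Labeled reporter amplicons, digested with HpaI, are sized and quantified by capillary electrophoresis against DMSO.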

Assay [14] can be described thus: ATG_DR4_LXR_CIS: Attagene CIS-FACTORIAL HepG2 Assay for human Liver X Receptor (LXR), DR4 submotif (AID 2282929). The following applies: HepG2 Attagene DR4 cis-reporter, mRNA transcription; actives raise or lower the signal. Summed up: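 The endpoint is DR4-element-driven reporter transcripts after 24 h chemical exposure of transfected HepG2 cells. These were measured via RT-PCR and capillary electrophoresis, and gain or loss of signal was fitted relative to DMSO controls.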

The target in assay [15] is Aryl hydrocarbon receptor (Homo sapiens) (UniProt P35869). The assay can be described thus: ATG_Ahr_CIS: Attagene CIS-FACTORIAL HepG2 Assay for human Aryl Hydrocarbon Receptor (Ahr) (AID 2282930). The conditions noted are these: HepG2 AhR cis-factorial reporter transcription; actives raise or lower the signal. Summed up: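 HepG2, transient MRTU (cis) transfection, 24 h exposure. RNA → cDNA → PCR → 6-FAM primer extension → HpaI 2 h 37 C → CE. Fit: bidirectional, DMSO baseline.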
Aryl hydrocarbon receptor (Homo sapiens), sequence (P35869 whole entry, looked up): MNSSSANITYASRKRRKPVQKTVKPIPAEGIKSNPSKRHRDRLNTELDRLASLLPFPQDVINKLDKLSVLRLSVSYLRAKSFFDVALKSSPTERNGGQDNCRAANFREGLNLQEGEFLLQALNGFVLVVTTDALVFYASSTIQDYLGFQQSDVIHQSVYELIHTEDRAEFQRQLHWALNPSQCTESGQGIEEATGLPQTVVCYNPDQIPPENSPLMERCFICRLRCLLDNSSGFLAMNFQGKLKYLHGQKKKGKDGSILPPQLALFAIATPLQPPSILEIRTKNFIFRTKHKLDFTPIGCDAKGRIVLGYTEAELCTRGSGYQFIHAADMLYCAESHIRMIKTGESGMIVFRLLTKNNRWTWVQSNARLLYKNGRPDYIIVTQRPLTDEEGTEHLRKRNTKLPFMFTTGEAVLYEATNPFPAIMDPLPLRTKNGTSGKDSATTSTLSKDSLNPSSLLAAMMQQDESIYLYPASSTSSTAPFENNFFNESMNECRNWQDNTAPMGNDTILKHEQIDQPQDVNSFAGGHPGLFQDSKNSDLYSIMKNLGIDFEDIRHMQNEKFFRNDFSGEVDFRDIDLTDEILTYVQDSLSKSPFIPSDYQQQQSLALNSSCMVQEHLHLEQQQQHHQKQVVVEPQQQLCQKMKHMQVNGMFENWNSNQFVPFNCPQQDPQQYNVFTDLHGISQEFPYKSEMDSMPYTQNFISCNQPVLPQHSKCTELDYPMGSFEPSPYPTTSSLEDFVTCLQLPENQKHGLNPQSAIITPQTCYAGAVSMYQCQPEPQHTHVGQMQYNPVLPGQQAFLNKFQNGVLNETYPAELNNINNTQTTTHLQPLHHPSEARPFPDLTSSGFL

Assay [16] is described as follows: ATG_AP_1_CIS: Attagene CIS-FACTORIAL HepG2 Assay for human Activator Protein 1 (AP-1) (AID 2282931). The conditions noted are these: HepG2 Attagene cis-factorial AP-1 reporter mRNA; actives raise or lower the signal. In outline:
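Readout is reporter transcript level from endogenous transcription factor activity, quantified by RT-PCR with fluorescent primer extension and capillary electrophoresis. Transiently transfected HepG2 cells, 24 h exposure. Curves fitted both directions versus DMSO.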

Assay [17] in a line: ATG_AP_2_CIS: Attagene CIS-FACTORIAL HepG2 Assay for human Activator Protein 2 (AP-2) (AID 2282932). The conditions noted are these: HepG2 AP-2 cis-reporter, Attagene transcription factor profiling; actives raise or lower the signal. In outline:
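Step one: transient transfection of HepG2 with reporter transcription units. Step two: 24 h chemical exposure. Step three: RNA extraction, RT-PCR, labelled fragment analysis by capillary electrophoresis; DMSO serves as baseline.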

The target in assay [18] is Retinoic acid receptor alpha (Homo sapiens) (UniProt P10276). The assay can be described thus: ATG_DR5_RAR_CIS: Attagene CIS-FACTORIAL HepG2 Assay for human Retinoic Acid Receptor Alpha (RARE), DR5 submotif (AID 2282934).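 On AC50: reporter responds to endogenous RAR alpha beta and gamma in HepG2 not RARA alone.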 The conditions noted are these: HepG2 Attagene cis-factorial RARE DR5 reporter, mRNA; actives raise or lower the signal. In outline: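 HepG2, transient cis-reporter transfection, 24 h exposure. mRNA readout: RT-PCR, FAM label, HpaI cut, capillary electrophoresis. DMSO baseline, gain/loss fitting.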
Retinoic acid receptor alpha (Homo sapiens), sequence (P10276 whole entry, looked up): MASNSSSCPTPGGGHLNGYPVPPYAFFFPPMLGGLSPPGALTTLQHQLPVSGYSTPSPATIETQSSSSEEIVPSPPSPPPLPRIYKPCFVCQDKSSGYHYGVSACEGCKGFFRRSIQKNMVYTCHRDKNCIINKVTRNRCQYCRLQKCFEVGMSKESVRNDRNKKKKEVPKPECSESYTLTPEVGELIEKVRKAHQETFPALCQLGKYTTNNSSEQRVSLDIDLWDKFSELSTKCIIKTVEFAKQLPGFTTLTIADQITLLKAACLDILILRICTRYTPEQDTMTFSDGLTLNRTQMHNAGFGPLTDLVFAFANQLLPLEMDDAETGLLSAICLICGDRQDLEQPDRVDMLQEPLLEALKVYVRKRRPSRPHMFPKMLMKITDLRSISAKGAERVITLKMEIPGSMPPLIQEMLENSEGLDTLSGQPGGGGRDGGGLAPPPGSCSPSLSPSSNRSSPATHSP

Assay [19] addresses Transcription factor E2F1 (Homo sapiens) (UniProt Q01094). The assay can be described thus: ATG_E2F_CIS: Attagene CIS-FACTORIAL HepG2 Assay for human E2F Transcription Factor 1 (AID 2282935). The conditions noted are these: HepG2 Attagene cis-reporter, E2F reporter RNA transcripts; actives raise or lower the signal. Summed up:
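Total RNA from 24 h-treated, reporter-transfected HepG2 cells undergoes DNase I treatment, oligo(dT) reverse transcription, PCR and 6-FAM primer extension before capillary electrophoresis.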

Assay [20] in a line: ATG_BRE_CIS: Attagene CIS-FACTORIAL HepG2 Assay for human Bone Morphogenetic Protein (BMP) Response Element (BRE) (AID 2282933). The conditions noted are these: HepG2 BMP response element reporter, Attagene transcription factor profiling; actives raise or lower the signal. Summed up:
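HepG2 cells transiently transfected with multiplexed cis-element reporter units were dosed with chemical for 24 h. Reporter mRNA was measured by RT-PCR with fluorescent labelling, HpaI digestion and capillary electrophoresis; bidirectional fitting relative to DMSO.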

Transcription factor E2F1 (Homo sapiens), sequence (Q01094 whole entry, looked up): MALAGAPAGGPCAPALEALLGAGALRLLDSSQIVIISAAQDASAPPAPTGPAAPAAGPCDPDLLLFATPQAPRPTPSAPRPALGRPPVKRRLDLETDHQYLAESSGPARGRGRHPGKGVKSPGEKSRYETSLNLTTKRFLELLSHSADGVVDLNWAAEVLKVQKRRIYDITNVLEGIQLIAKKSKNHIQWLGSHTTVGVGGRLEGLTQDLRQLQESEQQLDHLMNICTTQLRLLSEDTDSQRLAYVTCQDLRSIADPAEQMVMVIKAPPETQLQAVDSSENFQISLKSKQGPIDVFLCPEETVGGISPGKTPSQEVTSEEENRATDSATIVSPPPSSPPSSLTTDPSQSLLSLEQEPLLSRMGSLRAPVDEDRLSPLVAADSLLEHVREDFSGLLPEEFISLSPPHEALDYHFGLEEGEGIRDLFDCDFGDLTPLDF
CCAAT/enhancer-binding protein beta (Homo sapiens), sequence (P17676 whole entry, looked up): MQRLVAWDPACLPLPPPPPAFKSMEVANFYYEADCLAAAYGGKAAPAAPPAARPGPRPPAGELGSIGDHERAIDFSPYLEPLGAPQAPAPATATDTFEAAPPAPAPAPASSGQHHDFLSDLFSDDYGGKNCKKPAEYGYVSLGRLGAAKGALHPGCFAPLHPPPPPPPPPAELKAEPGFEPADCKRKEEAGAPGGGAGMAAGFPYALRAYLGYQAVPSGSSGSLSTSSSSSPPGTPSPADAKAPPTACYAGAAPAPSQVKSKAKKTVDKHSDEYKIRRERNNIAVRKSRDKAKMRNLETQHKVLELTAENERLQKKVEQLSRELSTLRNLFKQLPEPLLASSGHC

As usually defined, the AC50 is the midpoint of the concentration-response curve, whichever way the signal moves. For `O=C(O)C(F)(F)C(F)(F)C(F)(F)C(F)(F)C(F)(F)C(F)(F)C(F)(F)C(F)(F)F`, the result in [1], in [2], in [4], in assay [5], in assay [6] and in assay [7] was inactive. The call in assay [9], in assay [10], in assay [11], in [12], in assay [13] and in [14] was inactive. Further, the outcome in assay [15], in assay [17], in assay [18] and in [19] was inactive. The AC50 in assay [3] was 111 µM (active); in assay [8], 106 µM (active); in assay [13], 62.9 µM (active) and 267 µM (active); in [14] it was 81.9 µM (active) and 50 µM (active); in assay [16], 50.5 µM (active) and 274 µM (active) and 16.7 µM (active); in assay [19] it was 55.4 µM (active).

Take `Cc1cccc(C)c1N`: the compound was called inactive in assay [1], in [2], in assay [3], in [4], in assay [5] and in [6]. Moreover, the result in [7], in [8], in [9], in assay [10], in assay [11] and in [12] was inactive. The result in assay [13], in assay [14], in assay [15], in assay [16], in assay [17] and in [20] was inactive. Further, the result in [18] and in assay [19] was inactive.

As to `CN(C)c1nc(=O)n(C2CCCCC2)c(=O)n1C`, the call in assay [1], in assay [2], in assay [3], in assay [4], in assay [5] and in assay [6] was inactive. Further, the compound was called inactive in assay [7], in assay [9], in [10], in [11], in assay [12] and in [13]. Moreover, the call in assay [14], in assay [15], in assay [16], in [17], in [20] and in assay [19] was inactive.

For `N#Cc1ccc(N(CC(N)=O)CC(F)(F)F)cc1C(F)(F)F`, the call in assay [1], in assay [2], in assay [3], in [4], in assay [5] and in assay [6] was inactive. Also, the outcome in [7], in [8], in assay [9], in [10], in assay [11] and in assay [12] was inactive. Besides, the result in assay [13], in [14], in assay [15], in assay [16], in [17] and in assay [20] was inactive. Also, in assay [19], the compound was called inactive. In [18], the AC50 is 1.56 µM (active).

Turning to `O=S(=O)(O)C(F)(F)C(F)(F)C(F)(F)C(F)(F)C(F)(F)C(F)(F)F`, the compound was classed as inactive in [1], in [2], in [3], in assay [4], in assay [5] and in [6]. The result in assay [7], in [8], in assay [9], in assay [10], in assay [11] and in [12] was inactive. Moreover, the compound was called inactive in assay [13], in assay [14], in assay [15], in assay [16], in assay [17] and in [20]. In addition, in assay [19], the result was inactive. Also, the AC50 in [16] was 117 µM (active).
